# In article PMC7862700, “An all-to-all approach to the identification of sequence-specific readers for epigenetic DNA modifications on cytosine”:
# What was measured:
# Assay in all cases: DAPPL (digital affinity profiling via proximity ligation, sequencing); 10 mM Tris-HCl pH 7.5, 50 mM NaCl, 1 mM DTT, 4% glycerol, room temperature, 30 min; GST-TFs on glutathione beads, 16-mer random dsDNA library, 0.1% formaldehyde crosslink after washing; high values mean tight binding
# FLI1 = target: T1, FLI1 (Homo sapiens, UniProt Q01543 1-452); conditions: protein: recombinant; tags: N-terminal GST; dsDNA, one strand shown
# T1 sequence: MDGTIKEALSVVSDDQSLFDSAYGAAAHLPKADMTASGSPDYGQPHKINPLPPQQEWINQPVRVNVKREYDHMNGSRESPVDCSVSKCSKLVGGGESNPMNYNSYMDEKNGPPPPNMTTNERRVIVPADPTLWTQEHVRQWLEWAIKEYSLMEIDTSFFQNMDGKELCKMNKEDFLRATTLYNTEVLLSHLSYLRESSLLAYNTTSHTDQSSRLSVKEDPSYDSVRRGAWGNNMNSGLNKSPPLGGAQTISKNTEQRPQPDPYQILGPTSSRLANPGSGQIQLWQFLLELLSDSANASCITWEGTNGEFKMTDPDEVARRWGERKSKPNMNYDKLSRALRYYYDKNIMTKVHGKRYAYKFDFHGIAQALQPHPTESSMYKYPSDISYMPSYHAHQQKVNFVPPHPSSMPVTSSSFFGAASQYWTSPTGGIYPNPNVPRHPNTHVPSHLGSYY
# Outline: (§1)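 Human transcription factors carrying a GST fusion were produced in yeast, bound to glutathione beads, tagged with DNA barcodes and pooled together with a tag-only sample. Each pool was held with 200 nmole of a random double-stranded 16-mer DNA library in Tris/NaCl/DTT/glycerol buffer for 30 min at room temperature, then washed, crosslinked in 0.1% formaldehyde, proximity-ligated with BsaI/T4 ligase (1 h, 37 °C), PCR-amplified and sequenced on an Illumina NextSeq500. Binding signal is the read frequency of each hexamer for a given factor divided by its frequency in the tag-only sample.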
# ELK1 = target: T2, ELK1 (Homo sapiens, UniProt P19419 1-428); conditions: protein: recombinant; tags: N-terminal GST; dsDNA, one strand shown
# T2 sequence: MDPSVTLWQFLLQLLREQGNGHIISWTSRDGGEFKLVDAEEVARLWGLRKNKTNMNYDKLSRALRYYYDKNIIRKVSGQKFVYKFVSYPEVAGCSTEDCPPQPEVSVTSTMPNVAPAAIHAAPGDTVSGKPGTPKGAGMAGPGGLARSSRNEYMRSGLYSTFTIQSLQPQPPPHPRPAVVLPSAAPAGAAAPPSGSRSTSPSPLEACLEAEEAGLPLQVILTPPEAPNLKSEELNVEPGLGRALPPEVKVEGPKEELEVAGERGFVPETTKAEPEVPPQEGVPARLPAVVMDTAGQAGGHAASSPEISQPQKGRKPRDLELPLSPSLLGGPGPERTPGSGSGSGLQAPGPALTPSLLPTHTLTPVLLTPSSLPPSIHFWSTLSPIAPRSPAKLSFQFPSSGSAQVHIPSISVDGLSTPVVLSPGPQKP
# Outline: as §1
# GABPA = target: T3, GABPA (Homo sapiens, UniProt Q06546 1-454); conditions: protein: recombinant; tags: N-terminal GST; dsDNA, one strand shown
# T3 sequence: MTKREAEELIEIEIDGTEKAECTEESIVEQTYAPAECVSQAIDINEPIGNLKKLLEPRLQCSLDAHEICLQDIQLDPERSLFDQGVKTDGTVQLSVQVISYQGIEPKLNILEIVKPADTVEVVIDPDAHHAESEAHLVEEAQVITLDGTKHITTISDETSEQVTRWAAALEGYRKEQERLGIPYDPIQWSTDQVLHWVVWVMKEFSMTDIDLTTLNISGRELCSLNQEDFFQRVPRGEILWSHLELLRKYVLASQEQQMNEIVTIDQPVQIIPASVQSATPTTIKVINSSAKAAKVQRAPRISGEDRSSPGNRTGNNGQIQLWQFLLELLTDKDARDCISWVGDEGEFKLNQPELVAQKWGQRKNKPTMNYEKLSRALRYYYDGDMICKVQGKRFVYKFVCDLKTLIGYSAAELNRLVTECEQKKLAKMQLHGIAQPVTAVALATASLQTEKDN
# Outline: as §1
# ERG = target: T4, ERG (Homo sapiens, UniProt P11308 1-479); conditions: protein: recombinant; tags: N-terminal GST; dsDNA, one strand shown
# T4 sequence: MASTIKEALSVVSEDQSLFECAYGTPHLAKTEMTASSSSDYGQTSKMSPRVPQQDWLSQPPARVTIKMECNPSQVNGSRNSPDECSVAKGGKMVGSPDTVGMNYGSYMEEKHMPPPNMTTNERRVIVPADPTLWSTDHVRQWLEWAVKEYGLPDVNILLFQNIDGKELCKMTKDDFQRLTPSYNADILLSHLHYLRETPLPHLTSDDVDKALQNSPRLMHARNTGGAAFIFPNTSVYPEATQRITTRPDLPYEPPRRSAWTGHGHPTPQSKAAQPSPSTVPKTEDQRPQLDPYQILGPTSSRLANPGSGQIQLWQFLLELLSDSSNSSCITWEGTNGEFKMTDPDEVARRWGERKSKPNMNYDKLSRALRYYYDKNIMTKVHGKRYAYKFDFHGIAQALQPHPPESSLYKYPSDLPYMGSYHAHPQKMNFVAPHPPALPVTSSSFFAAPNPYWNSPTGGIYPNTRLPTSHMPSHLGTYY
# Outline: as §1
# ELF1 = ELF1 (Homo sapiens, UniProt P32519 1-619); conditions: protein: recombinant; tags: N-terminal GST; dsDNA, one strand shown
# ELF1, sequence (P32519 whole entry): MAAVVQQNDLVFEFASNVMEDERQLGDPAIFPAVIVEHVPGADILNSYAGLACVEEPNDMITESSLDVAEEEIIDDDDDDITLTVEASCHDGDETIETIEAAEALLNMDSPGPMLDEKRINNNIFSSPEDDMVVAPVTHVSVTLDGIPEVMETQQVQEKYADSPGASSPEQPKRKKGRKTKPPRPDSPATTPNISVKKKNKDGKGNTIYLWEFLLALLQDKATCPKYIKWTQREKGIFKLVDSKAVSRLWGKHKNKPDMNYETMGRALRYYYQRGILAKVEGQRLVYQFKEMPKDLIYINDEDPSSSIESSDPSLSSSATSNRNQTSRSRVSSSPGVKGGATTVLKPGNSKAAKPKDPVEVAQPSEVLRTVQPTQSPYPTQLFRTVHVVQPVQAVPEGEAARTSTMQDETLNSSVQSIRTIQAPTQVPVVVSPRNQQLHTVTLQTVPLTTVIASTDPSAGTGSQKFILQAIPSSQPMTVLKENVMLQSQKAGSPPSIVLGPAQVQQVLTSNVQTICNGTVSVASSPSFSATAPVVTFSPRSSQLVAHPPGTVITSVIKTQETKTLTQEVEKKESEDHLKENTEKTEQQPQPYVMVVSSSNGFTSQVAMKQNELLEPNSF
# Outline: as §1
# EHF = target: T5, EHF (Homo sapiens, UniProt Q9NZC4 1-300); conditions: protein: recombinant; tags: N-terminal GST; dsDNA, one strand shown
# T5 sequence: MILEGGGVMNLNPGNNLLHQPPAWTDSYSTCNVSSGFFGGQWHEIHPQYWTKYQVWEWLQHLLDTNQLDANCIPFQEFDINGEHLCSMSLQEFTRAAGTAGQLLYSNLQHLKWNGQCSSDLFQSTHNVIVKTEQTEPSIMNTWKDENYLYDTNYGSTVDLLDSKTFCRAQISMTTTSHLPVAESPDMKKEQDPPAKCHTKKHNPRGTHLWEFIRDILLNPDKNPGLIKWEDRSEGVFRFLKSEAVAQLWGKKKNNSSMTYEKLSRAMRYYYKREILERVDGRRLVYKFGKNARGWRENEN
# Outline: as §1
# SPI1 = SPI1 (Homo sapiens, UniProt P17947 1-270); conditions: protein: recombinant; tags: N-terminal GST; dsDNA, one strand shown
# Outline: as §1
# SPIB = SPIB (Homo sapiens, UniProt Q01892 1-262); conditions: protein: recombinant; tags: N-terminal GST; dsDNA, one strand shown
# SPIB, sequence (Q01892 whole entry): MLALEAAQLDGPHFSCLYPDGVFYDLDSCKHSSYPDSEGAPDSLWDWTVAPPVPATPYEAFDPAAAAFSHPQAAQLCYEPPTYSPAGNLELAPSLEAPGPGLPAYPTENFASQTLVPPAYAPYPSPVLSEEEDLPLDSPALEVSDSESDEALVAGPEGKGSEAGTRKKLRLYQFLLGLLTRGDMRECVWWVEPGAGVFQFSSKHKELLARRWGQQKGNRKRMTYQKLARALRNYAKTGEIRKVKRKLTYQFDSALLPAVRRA
# Outline: as §1
# ELK3 = target: T6, ELK3 (Homo sapiens, UniProt P41970 1-407); conditions: protein: recombinant; tags: N-terminal GST; dsDNA, one strand shown
# T6 sequence: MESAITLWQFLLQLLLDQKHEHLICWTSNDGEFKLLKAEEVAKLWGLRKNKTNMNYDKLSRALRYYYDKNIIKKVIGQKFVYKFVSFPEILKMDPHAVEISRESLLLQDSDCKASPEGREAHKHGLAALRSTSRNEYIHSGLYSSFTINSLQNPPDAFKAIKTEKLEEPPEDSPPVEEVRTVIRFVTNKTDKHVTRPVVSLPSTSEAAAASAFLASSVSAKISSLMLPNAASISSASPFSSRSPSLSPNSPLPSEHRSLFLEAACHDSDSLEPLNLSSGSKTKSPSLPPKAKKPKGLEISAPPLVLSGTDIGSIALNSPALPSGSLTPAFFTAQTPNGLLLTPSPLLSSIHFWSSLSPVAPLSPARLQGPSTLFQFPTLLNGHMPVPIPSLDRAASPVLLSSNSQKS
# Outline: as §1
# FEV = target: T7, FEV (Homo sapiens, UniProt Q99581 1-238); conditions: protein: recombinant; tags: N-terminal GST; dsDNA, one strand shown
# T7 sequence: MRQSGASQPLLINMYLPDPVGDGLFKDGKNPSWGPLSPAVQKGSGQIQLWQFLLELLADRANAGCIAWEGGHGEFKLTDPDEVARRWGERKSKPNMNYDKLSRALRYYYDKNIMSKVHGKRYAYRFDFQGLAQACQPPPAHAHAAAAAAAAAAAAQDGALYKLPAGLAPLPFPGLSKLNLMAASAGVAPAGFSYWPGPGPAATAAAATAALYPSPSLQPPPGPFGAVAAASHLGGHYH
# Outline: as §1
# ETV5 = ETV5 (Homo sapiens, UniProt P41161 1-510); conditions: protein: recombinant; tags: N-terminal GST; dsDNA, one strand shown
# ETV5, sequence (P41161 whole entry): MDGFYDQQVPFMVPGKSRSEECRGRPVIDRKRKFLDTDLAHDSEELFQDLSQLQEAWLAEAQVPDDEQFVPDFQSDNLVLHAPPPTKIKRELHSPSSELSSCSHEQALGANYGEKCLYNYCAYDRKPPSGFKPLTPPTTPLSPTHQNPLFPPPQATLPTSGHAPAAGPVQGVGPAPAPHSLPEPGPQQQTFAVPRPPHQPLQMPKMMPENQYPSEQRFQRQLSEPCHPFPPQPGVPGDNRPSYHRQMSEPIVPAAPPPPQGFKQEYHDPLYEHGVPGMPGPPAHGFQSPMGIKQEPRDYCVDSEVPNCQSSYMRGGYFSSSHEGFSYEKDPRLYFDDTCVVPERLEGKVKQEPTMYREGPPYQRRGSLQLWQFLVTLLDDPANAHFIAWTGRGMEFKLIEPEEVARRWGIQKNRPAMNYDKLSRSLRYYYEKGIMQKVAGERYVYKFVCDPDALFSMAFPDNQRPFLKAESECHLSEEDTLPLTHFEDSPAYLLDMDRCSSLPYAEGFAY
# Outline: as §1
# HSF1 = HSF1 (Homo sapiens, UniProt Q00613 1-529); conditions: protein: recombinant; tags: N-terminal GST; chain copies: 3; dsDNA, one strand shown
# HSF1, sequence (Q00613 whole entry): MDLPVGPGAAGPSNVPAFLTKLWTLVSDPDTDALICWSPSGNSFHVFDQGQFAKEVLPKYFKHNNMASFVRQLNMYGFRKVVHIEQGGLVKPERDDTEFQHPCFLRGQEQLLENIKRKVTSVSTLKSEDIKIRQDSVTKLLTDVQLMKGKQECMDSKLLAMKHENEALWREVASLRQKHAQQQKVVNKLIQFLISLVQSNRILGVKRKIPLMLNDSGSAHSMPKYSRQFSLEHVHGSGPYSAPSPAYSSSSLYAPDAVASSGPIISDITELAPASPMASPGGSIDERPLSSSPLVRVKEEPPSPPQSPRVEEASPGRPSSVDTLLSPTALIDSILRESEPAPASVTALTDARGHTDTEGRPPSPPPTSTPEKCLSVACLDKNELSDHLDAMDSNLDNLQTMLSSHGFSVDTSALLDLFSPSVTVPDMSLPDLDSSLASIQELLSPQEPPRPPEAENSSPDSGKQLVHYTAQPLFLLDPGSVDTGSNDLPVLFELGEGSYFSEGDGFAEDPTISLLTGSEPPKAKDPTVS
# Outline: as §1
# SPIC = target: T8, SPIC (Homo sapiens, UniProt Q8N5J4 1-248); conditions: protein: recombinant; tags: N-terminal GST; dsDNA, one strand shown
# T8 sequence: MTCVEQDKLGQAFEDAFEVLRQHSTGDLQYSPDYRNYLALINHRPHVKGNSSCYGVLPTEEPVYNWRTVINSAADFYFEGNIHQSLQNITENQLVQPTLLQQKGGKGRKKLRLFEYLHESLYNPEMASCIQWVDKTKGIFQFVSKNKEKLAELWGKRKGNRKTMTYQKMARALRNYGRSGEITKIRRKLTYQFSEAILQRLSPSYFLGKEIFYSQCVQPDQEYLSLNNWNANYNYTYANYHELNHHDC
# Outline: as §1
# ELF4 = ELF4 (Homo sapiens, UniProt Q99607 1-663); conditions: protein: recombinant; tags: N-terminal GST; dsDNA, one strand shown
# ELF4, sequence (Q99607 whole entry): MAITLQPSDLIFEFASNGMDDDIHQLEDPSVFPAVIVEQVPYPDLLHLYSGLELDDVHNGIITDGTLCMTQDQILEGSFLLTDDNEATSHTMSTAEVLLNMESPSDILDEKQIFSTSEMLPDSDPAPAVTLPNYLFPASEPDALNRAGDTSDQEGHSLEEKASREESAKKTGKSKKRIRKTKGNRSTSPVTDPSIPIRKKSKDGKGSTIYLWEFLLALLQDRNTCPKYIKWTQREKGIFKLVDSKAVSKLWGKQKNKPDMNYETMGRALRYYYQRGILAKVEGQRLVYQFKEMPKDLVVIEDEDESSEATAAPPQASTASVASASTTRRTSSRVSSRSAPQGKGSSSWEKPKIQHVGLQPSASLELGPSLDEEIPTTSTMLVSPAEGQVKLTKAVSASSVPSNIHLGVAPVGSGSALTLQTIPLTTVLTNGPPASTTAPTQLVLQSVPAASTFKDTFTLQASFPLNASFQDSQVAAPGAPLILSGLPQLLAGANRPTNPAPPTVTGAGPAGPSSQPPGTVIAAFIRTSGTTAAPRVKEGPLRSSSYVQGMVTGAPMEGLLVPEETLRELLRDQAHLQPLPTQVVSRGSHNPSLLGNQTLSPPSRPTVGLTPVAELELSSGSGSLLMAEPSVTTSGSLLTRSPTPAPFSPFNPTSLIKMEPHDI
# Outline: as §1
# ELK4 = target: T9, ELK4 (Homo sapiens, UniProt P28324-2 1-405); conditions: protein: recombinant; tags: N-terminal GST; dsDNA, one strand shown
# T9 sequence: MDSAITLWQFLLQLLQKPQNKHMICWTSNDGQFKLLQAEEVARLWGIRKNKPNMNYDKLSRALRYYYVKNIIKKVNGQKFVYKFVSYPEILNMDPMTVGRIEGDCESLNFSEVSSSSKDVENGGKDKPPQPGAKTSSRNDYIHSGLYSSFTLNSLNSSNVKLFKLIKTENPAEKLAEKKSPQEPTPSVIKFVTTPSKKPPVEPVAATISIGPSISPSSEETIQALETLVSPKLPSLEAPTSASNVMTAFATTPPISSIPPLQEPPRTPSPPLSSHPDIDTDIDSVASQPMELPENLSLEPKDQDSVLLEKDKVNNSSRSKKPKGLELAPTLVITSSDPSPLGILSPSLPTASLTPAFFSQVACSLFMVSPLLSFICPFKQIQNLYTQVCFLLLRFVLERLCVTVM
# Outline: as §1
# ELF3 = target: T10, ELF3 (Homo sapiens, UniProt P78545 1-371); conditions: protein: recombinant; tags: N-terminal GST; dsDNA, one strand shown
# T10 sequence: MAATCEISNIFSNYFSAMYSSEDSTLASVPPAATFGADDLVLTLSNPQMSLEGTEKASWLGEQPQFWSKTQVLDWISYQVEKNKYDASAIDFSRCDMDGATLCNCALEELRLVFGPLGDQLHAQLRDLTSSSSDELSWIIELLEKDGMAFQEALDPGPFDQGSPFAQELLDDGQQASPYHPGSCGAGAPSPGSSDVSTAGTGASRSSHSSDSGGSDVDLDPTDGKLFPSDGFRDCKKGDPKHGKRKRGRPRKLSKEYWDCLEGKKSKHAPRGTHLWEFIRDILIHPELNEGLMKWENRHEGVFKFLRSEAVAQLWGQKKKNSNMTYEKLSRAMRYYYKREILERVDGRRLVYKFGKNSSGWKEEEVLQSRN
# Outline: as §1
# CRX = CRX (Homo sapiens, UniProt O43186 1-299); conditions: protein: recombinant; tags: N-terminal GST; dsDNA, one strand shown
# CRX, sequence (O43186 whole entry): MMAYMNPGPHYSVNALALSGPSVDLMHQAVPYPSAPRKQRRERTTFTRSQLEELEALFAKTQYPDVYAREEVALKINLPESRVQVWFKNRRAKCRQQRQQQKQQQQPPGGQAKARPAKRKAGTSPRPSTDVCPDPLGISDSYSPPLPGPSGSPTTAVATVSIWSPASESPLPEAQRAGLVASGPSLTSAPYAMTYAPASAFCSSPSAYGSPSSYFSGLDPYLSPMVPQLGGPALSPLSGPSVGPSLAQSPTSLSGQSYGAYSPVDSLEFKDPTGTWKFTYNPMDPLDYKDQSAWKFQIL
# Outline: as §1
# ETV1 = ETV1 (Homo sapiens, UniProt P50549 1-477); conditions: protein: recombinant; tags: N-terminal GST; dsDNA, one strand shown
# ETV1, sequence (P50549 whole entry): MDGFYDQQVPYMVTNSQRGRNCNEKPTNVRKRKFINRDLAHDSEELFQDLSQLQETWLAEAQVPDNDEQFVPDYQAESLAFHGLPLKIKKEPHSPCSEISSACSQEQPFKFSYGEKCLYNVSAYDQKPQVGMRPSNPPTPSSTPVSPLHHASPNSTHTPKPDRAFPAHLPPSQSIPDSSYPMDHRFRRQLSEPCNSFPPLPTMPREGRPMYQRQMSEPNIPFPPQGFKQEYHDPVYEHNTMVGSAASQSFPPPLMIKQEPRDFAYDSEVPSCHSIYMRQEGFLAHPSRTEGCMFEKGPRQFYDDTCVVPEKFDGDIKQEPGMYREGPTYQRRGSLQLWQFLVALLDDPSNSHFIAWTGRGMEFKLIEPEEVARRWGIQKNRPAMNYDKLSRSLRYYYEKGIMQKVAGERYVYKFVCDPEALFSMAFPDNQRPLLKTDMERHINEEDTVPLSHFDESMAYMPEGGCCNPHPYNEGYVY
# Outline: as §1
sequence,measurement,setting,value
AATAGG,binding signal,FLI1,"1.15 fold enrichment (6-mer frequency, TF over GST control)"
same,binding signal,ELK1,"1.11 fold enrichment (6-mer frequency, TF over GST control)"
same,binding signal,GABPA,"1.15 fold enrichment (6-mer frequency, TF over GST control)"
same,binding signal,ERG,"1.2 fold enrichment (6-mer frequency, TF over GST control)"
same,binding signal,ELF1,"1.08 fold enrichment (6-mer frequency, TF over GST control)"
same,binding signal,EHF,"1.27 fold enrichment (6-mer frequency, TF over GST control)"
same,binding signal,SPI1,"1.37 fold enrichment (6-mer frequency, TF over GST control)"
same,binding signal,SPIB,"1.22 fold enrichment (6-mer frequency, TF over GST control)"
same,binding signal,ELK3,"1.14 fold enrichment (6-mer frequency, TF over GST control)"
same,binding signal,FEV,"1.13 fold enrichment (6-mer frequency, TF over GST control)"
same,binding signal,ETV5,"1.16 fold enrichment (6-mer frequency, TF over GST control)"
same,binding signal,HSF1,"1.02 fold enrichment (6-mer frequency, TF over GST control)"
same,binding signal,SPIC,"1.14 fold enrichment (6-mer frequency, TF over GST control)"
same,binding signal,ELF4,"1.04 fold enrichment (6-mer frequency, TF over GST control)"
same,binding signal,ELK4,"1.08 fold enrichment (6-mer frequency, TF over GST control)"
same,binding signal,ELF3,"1.09 fold enrichment (6-mer frequency, TF over GST control)"
same,binding signal,CRX,"1.21 fold enrichment (6-mer frequency, TF over GST control)"
same,binding signal,ETV1,"1.25 fold enrichment (6-mer frequency, TF over GST control)"
